# Reference: PubChem BioAssay AID1159580 (chemical genetic matrix, 2015)
# Several values for one entry are separate records, joined by “and”; a condition that tells them apart may be missing. Equal values may be shown once. About 2,000 (36%) of roughly 5,500 compounds were called active. Inconclusive results (about 18%) are left out. Some of the results follow. Values without a mark were called inactive. No stated cut-off is given here; in the data, active means normalized growth mostly below about 0.91 (no sharp cut-off); inconclusive means no clear call, values can overlap the other calls; inactive means mostly above about 0.92.
# Assay: chemical genetic growth profiling, strain panel (AID 1159580);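 further: tested at 20 µM; growth read once vehicle control cultures reached saturation at 30 °C; 1 = growth at the plate median or of vehicle wells; lower values mean less growth of the strain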
# Conditions: S. cerevisiae deletion strains, growth OD
# [1] = locus YAL013W, strain DEP1, active compounds read low
# [2] = locus YDR150W, strain NUM1, active compounds read low
# [3] = locus YGR078C, strain PAC10, active compounds read low
# [4] = locus YJR075W, strain HOC1, active compounds read low
# [5] = locus YMR263W, strain SAP30, active compounds read low
# [6] = locus YNL153C, strain GIM3, active compounds read low
# [7] = locus YNL322C, strain KRE1, active compounds read low
# [8] = locus YPL055C, strain LGE1, active compounds read low
# [9] = locus YPL241C, strain CIN2, active compounds read low
# [10] = locus YAL040C, strain CLN3, active compounds read low
# [11] = locus YCL061C, strain MRC1 (second series), active compounds read low
# [12] = locus YDR363W, strain ESC2, active compounds read low
# [13] = locus YER002W, strain NOP16, active compounds read low
# [14] = locus YMR307W, strain GAS1, active compounds read low
# [15] = locus YNL128W, strain TEP1, active compounds read low
# [16] = locus YNL175C, strain NOP13, active compounds read low
# [17] = locus YNL197C, strain WHI3, active compounds read low
# [18] = locus YNL224C, strain SQS1, active compounds read low
# [19] = locus YOR083W, strain WHI5 (second series), active compounds read low
structure (smiles),measurement,setting,value
Clc1ccc(Oc2ccnc3cc(Cl)ccc23)cc1,normalized growth,[1],0.909 (active)
same,normalized growth,"locus YAR019C, strain CDC15, active compounds read low",0.898
same,normalized growth,"locus YBL105C, strain PKC1, active compounds read low",0.923
same,normalized growth,"locus YBR135W, strain CKS1, active compounds read low",0.913
same,normalized growth,"locus YBR136W, strain MEC1, active compounds read low",0.922
same,normalized growth,"locus YBR160W, strain CDC28, active compounds read low",0.918
same,normalized growth,"locus YBR229C, strain ROT2, active compounds read low",0.956
same,normalized growth,"locus YDL017W, strain CDC7, active compounds read low",0.919
same,normalized growth,"locus YDL028C, strain MPS1, active compounds read low",0.926
same,normalized growth,"locus YDL101C, strain DUN1, active compounds read low",0.915 and 0.93
same,normalized growth,"locus YDL108W, strain KIN28, active compounds read low",0.921
same,normalized growth,"locus YDL132W, strain cdc53, active compounds read low",0.91
same,normalized growth,"locus YDL214C, strain PRR2, active compounds read low",0.745
same,normalized growth,"locus YDR052C, strain DBF4, active compounds read low",0.918
same,normalized growth,"locus YDR054C, strain cdc34, active compounds read low",0.894
same,normalized growth,[2],0.943
same,normalized growth,"locus YDR226W, strain ADK1, active compounds read low",0.903
same,normalized growth,"locus YDR477W, strain SNF1, active compounds read low",0.678 (active)
same,normalized growth,"locus YEL061C, strain CIN8, active compounds read low",0.944
same,normalized growth,"locus YER123W, strain YCK3, active compounds read low",0.517 (active)
same,normalized growth,"locus YER133W, strain GLC7, active compounds read low",0.613 (active)
same,normalized growth,"locus YFL009W, strain cdc4, active compounds read low",0.903
same,normalized growth,"locus YFL029C, strain CAK1, active compounds read low",0.898
same,normalized growth,"locus YFR003C, strain YPI1, active compounds read low",0.916
same,normalized growth,"locus YFR019W, strain FAB1, active compounds read low",0.893
same,normalized growth,"locus YFR028C, strain CDC14, active compounds read low",0.908
same,normalized growth,"locus YGR040W, strain KSS1, active compounds read low",0.67 (active)
same,normalized growth,"locus YGR052W, strain FMP48, active compounds read low",0.659
same,normalized growth,[3],0.92 (active)
same,normalized growth,"locus YGR092W, strain DBF2, active compounds read low",0.627
same,normalized growth,"locus YHR030C, strain SLT2, active compounds read low",0.235 (active) and 0.376 (active)
same,normalized growth,"locus YHR079C, strain IRE1, active compounds read low",0.546
same,normalized growth,"locus YHR082C, strain KSP1, active compounds read low",0.626
same,normalized growth,"locus YHR087W, strain rtc3, active compounds read low",0.923
same,normalized growth,"locus YHR205W, strain SCH9, active compounds read low",0.704
same,normalized growth,"locus YIL147C, strain SLN1, active compounds read low",0.924
same,normalized growth,"locus YJL095W, strain BCK1, active compounds read low",0.49 (active)
same,normalized growth,"locus YJL128C, strain PBS2, active compounds read low",0.865
same,normalized growth,"locus YJL157C, strain FAR1, active compounds read low",0.683 (active)
same,normalized growth,"locus YJR016C, strain ILV3, active compounds read low",0.914
same,normalized growth,"locus YJR043C, strain POL32, active compounds read low",0.964
same,normalized growth,"locus YJR066W, strain TOR1 (second series), active compounds read low",0.684
same,normalized growth,"locus YJR066W, strain TOR1, active compounds read low",0.544
same,normalized growth,[4],0.804 (active)
same,normalized growth,"locus YKL048C, strain ELM1, active compounds read low",0.888
same,normalized growth,"locus YKL067W, strain YNK1, active compounds read low",0.735
same,normalized growth,"locus YKL101W, strain HSL1, active compounds read low",0.772
same,normalized growth,"locus YKL193C, strain SDS22, active compounds read low",0.911
same,normalized growth,"locus YKL203C, strain TOR2, active compounds read low",0.68 (active)
same,normalized growth,"locus YLR039C, strain RIC1, active compounds read low",0.779 (active)
same,normalized growth,"locus YLR058C, strain SHM2 (second series), active compounds read low",0.951
same,normalized growth,"locus YLR085C, strain ARP6, active compounds read low",0.499 (active)
same,normalized growth,"locus YLR113W, strain HOG1, active compounds read low",0.379 (active)
same,normalized growth,"locus YLR133W, strain CKI1, active compounds read low",0.772
same,normalized growth,"locus YLR262C, strain YPT6, active compounds read low",0.817
same,normalized growth,"locus YLR403W, strain SFP1, active compounds read low",0.675
same,normalized growth,"locus YML070W, strain DAK1, active compounds read low",0.681
same,normalized growth,"locus YML094W, strain GIM5, active compounds read low",0.994
same,normalized growth,"locus YMR001C, strain CDC5, active compounds read low",0.908
same,normalized growth,"locus YMR205C, strain PFK2 (second series), active compounds read low",0.742 (active)
same,normalized growth,"locus YMR219W, strain ESC1, active compounds read low",0.948
same,normalized growth,[5],0.945
same,normalized growth,"locus YMR277W, strain FCP1, active compounds read low",0.915
same,normalized growth,"locus YNL006W, strain LST8, active compounds read low",0.92
same,normalized growth,"locus YNL020C, strain ARK1, active compounds read low",0.762
same,normalized growth,[6],0.98
same,normalized growth,"locus YNL161W, strain CBK1, active compounds read low",0.897 (active)
same,normalized growth,"locus YNL183C, strain NPR1, active compounds read low",0.456 (active)
same,normalized growth,"locus YNL207W, strain RIO2, active compounds read low",0.906
same,normalized growth,"locus YNL222W, strain SSU72, active compounds read low",0.916
same,normalized growth,"locus YNL298W, strain CLA4 (second series), active compounds read low",0.924
same,normalized growth,"locus YNL307C, strain MCK1 (second series), active compounds read low",0.701
same,normalized growth,[7],0.947
same,normalized growth,"locus YNR030W, strain Alg12, active compounds read low",0.802 (active)
same,normalized growth,"locus YOL078W, strain AVO1, active compounds read low",0.904
same,normalized growth,"locus YOL136C, strain PFK27, active compounds read low",0.668 (active)
same,normalized growth,"locus YOR061W, strain CKA2, active compounds read low",0.792
same,normalized growth,"locus YOR119C, strain RIO1, active compounds read low",0.684 (active)
same,normalized growth,"locus YOR231W, strain MKK1, active compounds read low",0.489 (active)
same,normalized growth,"locus YOR329C, strain SCD5, active compounds read low",0.912
same,normalized growth,"locus YPL031C, strain PHO85, active compounds read low",0.599 (active)
same,normalized growth,[8],0.887
same,normalized growth,"locus YPL153C, strain RAD53, active compounds read low",0.659 (active)
same,normalized growth,"locus YPL204W, strain HRR25, active compounds read low",0.598 (active)
same,normalized growth,"locus YPL209C, strain IPL1, active compounds read low",0.918
same,normalized growth,[9],0.638 (active)
same,normalized growth,"locus YPL256C, strain CLN2, active compounds read low",0.447 (active)
same,normalized growth,"locus YPR025C, strain CCL1, active compounds read low",0.914
same,normalized growth,"locus YPR106W, strain ISR1, active compounds read low",0.896
same,normalized growth,"locus YPR111W, strain DBF20, active compounds read low",0.89
same,normalized growth,"locus YPR135W, strain CTF4, active compounds read low",0.325 (active)
same,normalized growth,"strain NNK1, active compounds read low",0.88 (active)
same,normalized growth,"strain TSCII, active compounds read low",0.9
C[C@@H](Oc1ccc(Oc2cnc3ccc(Cl)cc3n2)cc1)C(=O)O,normalized growth,[1],1.04
same,normalized growth,[10],1.04
same,normalized growth,[11],1
same,normalized growth,[12],1.01
same,normalized growth,[13],0.995
same,normalized growth,[3],1.01
same,normalized growth,"locus YGR229C, strain SMI1, active compounds read low",1.02
same,normalized growth,[4],1
same,normalized growth,[5],1.01
same,normalized growth,[14],0.983
same,normalized growth,[15],0.996
same,normalized growth,[16],0.984
same,normalized growth,[17],0.996
same,normalized growth,[18],0.997
same,normalized growth,[7],1
same,normalized growth,[19],1
same,normalized growth,[9],1
Clc1cnc(Oc2ccc(Oc3ncc(Cl)cc3Cl)cc2)c(Cl)c1,normalized growth,[1],1.03
same,normalized growth,[10],1.01
same,normalized growth,[11],1.01
same,normalized growth,[2],1.01
same,normalized growth,[12],1.03
same,normalized growth,[13],0.995
same,normalized growth,[14],1.02
same,normalized growth,[15],1.01
same,normalized growth,[6],1
same,normalized growth,[16],1
same,normalized growth,[17],1.02
same,normalized growth,[18],1.02
same,normalized growth,[19],1.06
same,normalized growth,[8],1.04
same,normalized growth,[9],1.01
NC(=NCc1ccc(Cl)c(Cl)c1)NC(=O)c1nc(Cl)c(N)nc1N,normalized growth,[10],1.01
same,normalized growth,[11],0.999
same,normalized growth,[12],0.992
same,normalized growth,[13],1.01
same,normalized growth,[5],1.01
same,normalized growth,[14],0.993
same,normalized growth,[6],0.995
same,normalized growth,[16],1.02
same,normalized growth,[17],1.03
same,normalized growth,[18],1.03
same,normalized growth,[7],0.966
same,normalized growth,[19],1.01
CC(=O)OCC1=C(C(=O)O)N2C(=O)[C@@H](NC(=O)CCC[C@@H](N)C(=O)O)[C@H]2SC1,normalized growth,[10],0.993
same,normalized growth,[11],1
same,normalized growth,[2],1.01
same,normalized growth,[12],1.03
same,normalized growth,[13],1.02
same,normalized growth,[3],0.993
same,normalized growth,[14],0.997
same,normalized growth,[15],0.98
same,normalized growth,[16],1.01
same,normalized growth,[17],1.02
same,normalized growth,[18],1.03
same,normalized growth,[19],1.04
same,normalized growth,[8],1.01
same,normalized growth,[9],1
c1ccc2c(c1)[I+]c1ccccc1-2,normalized growth,[1],0.513 (active)
same,normalized growth,[10],1.05
same,normalized growth,[11],0.63 (active)
same,normalized growth,[12],0.302 (active)
same,normalized growth,[13],1.02
same,normalized growth,[4],0.429 (active)
same,normalized growth,[16],1.03
same,normalized growth,[17],0.958
same,normalized growth,[18],0.892 (active)
same,normalized growth,[19],0.569 (active)
same,normalized growth,[9],0.517 (active)
